Assay results from PubChem BioAssay (NCI).
Compounds without any hit were thinned out: in the full panel of roughly 83,000, 20% have a hit.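 The test compound was applied at a single concentration to cells in 96-well plates for 48 hours, and percent growth was recorded.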 Activity calls are given as the source filed them. Rule for the calls: active = growth percent below 10; inactive = the rest.

Legend:
Assay in all cases: NCI-60 one-dose screen, 48 h (100 = growth as untreated, 0 = no growth, -100 = all killed)
Details in all cases: 10 µM unless noted
T-47D breast = system: T-47D breast
BT-549 breast = system: BT-549 breast
MDA-MB-435 melanoma = system: MDA-MB-435 melanoma
SW-620 colon = system: SW-620 colon
MCF7 breast = system: MCF7 breast
HCT-116 colon = system: HCT-116 colon
HCC-2998 colon = system: HCC-2998 colon
KM12 colon = system: KM12 colon

Measured: growth

C=C(C=O)[C@@H]1CC[C@]2(COC(C)=O)CC[C@]3(C)C(CC[C@@H]4[C@@]5(C)CC[C@H](OC(C)=O)C(C)(C)[C@@H]5CC[C@]43C)[C@@H]12 (stereo not given in full)
active: T-47D breast 4.4% | MDA-MB-435 melanoma -13.6% | SW-620 colon 0.204% | MCF7 breast -33.5% | HCT-116 colon -58.4% | HCC-2998 colon -63% | KM12 colon -40.8%
inactive: BT-549 breast 11.1%

COc1cc(OC)c(S(N)(=O)=O)cc1C(C)=O
inactive: T-47D breast 98.3% | BT-549 breast 115% | MDA-MB-435 melanoma 107% | SW-620 colon 113% | MCF7 breast 89.8% | HCT-116 colon 114% | HCC-2998 colon 106% | KM12 colon 104%

COc1ccc(-c2cc(-c3ccc(Cl)cc3)c(C#N)c(=O)n2Cc2ccc(C(=O)O)cc2)cc1
inactive: T-47D breast 48.7% | BT-549 breast 62.8% | MDA-MB-435 melanoma 21.1% | SW-620 colon 94.8% | MCF7 breast 33.3% | HCT-116 colon 77.7% | HCC-2998 colon 95.6% | KM12 colon 43.2%

CCCC(=O)NC(c1cccnc1)c1cc(C(C)(C)C)c2cccnc2c1O (stereo not given)
inactive: T-47D breast 24.1% | BT-549 breast 24.8% | MDA-MB-435 melanoma 30.2% | SW-620 colon 34.2% | MCF7 breast 10.9% | HCT-116 colon 21.7% | HCC-2998 colon 51.4% | KM12 colon 18.8%

COc1cccc2cc(-c3cc4ccccc4[nH]3)/c(=N\NC(=O)c3ccc(Cl)cc3)oc12
inactive: T-47D breast 13.3% | BT-549 breast 58.3% | MDA-MB-435 melanoma 44.7% | SW-620 colon 38.3% | HCT-116 colon 21.8% | HCC-2998 colon 69% | KM12 colon 28.2%
active: MCF7 breast 8.32%

C#CC(=O)N(c1ccc(OC)cc1OC)C(C(=O)NCC(=O)OCC)c1cccs1 (stereo not given)
active: SW-620 colon 2.04%
inactive: T-47D breast 38.1% | BT-549 breast 70.3% | MDA-MB-435 melanoma 95.5% | MCF7 breast 49.1% | HCT-116 colon 41.9% | HCC-2998 colon 110% | KM12 colon 28.5%

COc1ccc(NC(=O)CSc2nnc(-c3ccc4nc(-c5ccccc5)[nH]c4c3)o2)cc1
inactive: T-47D breast 94.7% | BT-549 breast 93.5% | MDA-MB-435 melanoma 100% | SW-620 colon 104% | MCF7 breast 86.2% | HCT-116 colon 102% | HCC-2998 colon 114% | KM12 colon 99.4%

COc1ccc([C@@H]2c3[nH]c4ccccc4c3C[C@H]3C(=O)N(C4CCN(CC5CCCCC5)CC4)CC(=O)N23)c(OC)c1
inactive: T-47D breast 101% | BT-549 breast 80.3% | MDA-MB-435 melanoma 73.6% | SW-620 colon 80.1% | MCF7 breast 42.6% | HCT-116 colon 50% | HCC-2998 colon 78.6% | KM12 colon 82.3%

O=C(O)c1ccc(-n2cc(CNc3cc(F)c(F)c(F)c3)c(-c3cccc(F)c3)n2)cc1
inactive: T-47D breast 81.6% | BT-549 breast 107% | MDA-MB-435 melanoma 99.8% | SW-620 colon 105% | MCF7 breast 41% | HCT-116 colon 86.2% | HCC-2998 colon 87.5% | KM12 colon 96.8%

O=S(=O)(NCCNc1nccc(-n2cnc3ccccc32)n1)c1ccc(Cl)cc1
inactive: T-47D breast 97.1% | BT-549 breast 99.3% | MDA-MB-435 melanoma 100% | SW-620 colon 100% | MCF7 breast 87.9% | HCT-116 colon 94.6% | HCC-2998 colon 101% | KM12 colon 97.1%

COc1ccc(/C=C/C(=O)c2cccc(NC(=O)CSc3nc4ccccc4c(=O)n3-c3ccccc3)c2)cc1OC
inactive: T-47D breast 88.2% | BT-549 breast 115% | MDA-MB-435 melanoma 101% | SW-620 colon 94.1% | MCF7 breast 69.2% | HCT-116 colon 86.2% | HCC-2998 colon 111% | KM12 colon 95.9%

N/C(=N\C(N)=N\c1nc2ccccc2s1)c1cccc(F)c1
inactive: T-47D breast 74.6% [5 µM] | BT-549 breast 96.7% [5 µM] | MDA-MB-435 melanoma 104% [5 µM] | SW-620 colon 97.2% [5 µM] | MCF7 breast 85.8% [5 µM] | HCT-116 colon 89.3% [5 µM] | HCC-2998 colon 112% [5 µM] | KM12 colon 99.9% [5 µM]

Clc1nc2ccccc2nc1-c1nnc(C2CCCCC2)o1
inactive: T-47D breast 86% | BT-549 breast 138% | MDA-MB-435 melanoma 99.1% | SW-620 colon 97.2% | MCF7 breast 37.4% | HCT-116 colon 101% | HCC-2998 colon 104% | KM12 colon 94.1%

CC(=O)N1N=C(c2cccc(-n3cccc3)c2)CC1c1cccc(F)c1 (stereo not given)
inactive: T-47D breast 89% | BT-549 breast 126% | MDA-MB-435 melanoma 102% | SW-620 colon 96% | MCF7 breast 75.1% | HCT-116 colon 92.5% | HCC-2998 colon 106% | KM12 colon 103%

CCCCCc1ccc(S(=O)(=O)Nc2cccc(-c3csc(NCCN4CCN(C)CC4)n3)c2)cc1
inactive: T-47D breast 80.1% | BT-549 breast 95.1% | MDA-MB-435 melanoma 29.7% | MCF7 breast 15.5% | KM12 colon 77.7%
active: SW-620 colon 2.57% | HCT-116 colon 4.07% | HCC-2998 colon -6.69%
